This is an account of results in article PMC6212790, “How bacterial xenogeneic silencer rok distinguishes foreign from self DNA in its resident genome”.

Over roughly 33,000 sequences, “e-score” has its median near -0.037; the highest 2% begin near 0.34. What follows is part of a selection rich in the highest values, with near analogues and random picks from the rest.

The target of the test is T1, GST-Rok (full length) (Bacillus subtilis subsp. subtilis str. …, UniProt O34857 1-191).
T1 sequence: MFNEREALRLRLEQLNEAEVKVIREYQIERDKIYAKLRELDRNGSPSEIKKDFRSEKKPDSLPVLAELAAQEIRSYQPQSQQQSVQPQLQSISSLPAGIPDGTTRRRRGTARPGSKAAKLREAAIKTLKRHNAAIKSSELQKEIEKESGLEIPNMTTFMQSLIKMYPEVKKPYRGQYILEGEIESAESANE
The experiment in a line: protein binding microarray; Rok is a gene silencer of Bacillus subtilis; high values mean tight binding. The following applies: protein: recombinant; tags: GST (pTH5325, pDEST15-Magic modified); dsDNA, one strand shown. In a few lines:
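Each has a 25-mer constant primer and a 35-mer variable part from a de Bruijn sequence of order 10, covering every non-palindromic 8-mer at least 32 times (palindromic 16). Preference for each 8-mer is given as a rank-based, unitless enrichment score (E-score). Its range runs from 0.5 (most favored) to −0.5 (most disfavored).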
For ACAGCTCT, the binding signal came to -0.118 E-score.
The value for ACACTAGA was 0.197 E-score; that for AGTTTTAC was 0.301 E-score.
In the case of ACGTTCAA, the binding signal is -0.0397 E-score.
In the case of AGGTAGAA it was 0.419 E-score; in that of ATTTATTA, 0.312 E-score; in that of AGCGAGCA, -0.18 E-score.
The value for GCTATTAC was 0.269 E-score; that for AGAACTAT was 0.381 E-score; that for TAATACTA was 0.419 E-score.
For CCACCTAA, the binding signal is -0.104 E-score.
For CTTCGAAA, the binding signal turned out to be -0.139 E-score.
For the sequence ACCTATAT, the binding signal is 0.301 E-score.
In the case of AAATTCTA it was 0.402 E-score.
On to ATTGCCGG, for which the binding signal stood at -0.0899 E-score.
Turning to CTTCTACC, the binding signal turned out to be 0.327 E-score.
Consider GTGATTTA, for which the binding signal came to 0.06 E-score.
Regarding GTTAGTTA, the binding signal was found to be 0.258 E-score.
The value for AACTAATC was 0.158 E-score; that for AAGTCAAT was 0.226 E-score; that for CGAAGCAA was -0.114 E-score.
As to AGCTACCC, the binding signal turned out to be -0.139 E-score.
As to TATAATAA, the binding signal turned out to be 0.33 E-score.
The value for CTCTCTAC was 0.0296 E-score.
The value for AGTACTGG was 0.156 E-score; that for AACTAGAC was 0.103 E-score; that for AATCTAGA was 0.349 E-score.
On to ATTGATCA, for which the binding signal stood at 0.101 E-score.
In the case of AATATTAA it was 0.334 E-score.
With ATAACTTG, the binding signal worked out at 0.289 E-score.
The value for AGTACTTA was 0.349 E-score.
In the case of AACCCAGG, the binding signal stood at -0.0972 E-score.
Turning to ATAAAATG, the binding signal was found to be 0.203 E-score.
The value for ATTATCTG was 0.284 E-score.
Take ACCACTAG: the binding signal is 0.0844 E-score.
As to CCAAGAAC, the binding signal was found to be -0.19 E-score.
Regarding GGACGCTA, the binding signal was 0.000145 E-score.
On to CTAGATAG, for which the binding signal amounted to 0.346 E-score.
With TGTGAGAA, the binding signal is 0.216 E-score.
Take AAACATTT: the binding signal is 0.0971 E-score.
Consider AATAGTAT, for which the binding signal worked out at 0.292 E-score.
Regarding ACAGAAGG, the binding signal amounted to -0.105 E-score.
Turning to TAAACTAA, the binding signal worked out at 0.288 E-score.
Regarding ACCAGAGG, the binding signal is -0.0915 E-score.
The value for ATTAAGAA was 0.154 E-score; that for ACCTTAGA was 0.00282 E-score.
For the sequence GGAGCAAC, the binding signal is -0.104 E-score.
For ACGTGCTA, the binding signal was 0.0361 E-score.
As to CAAAACTC, the binding signal was 0.0709 E-score.
Consider CCTATCCA, for which the binding signal came to -0.0329 E-score.
On to CGAGGTCC, for which the binding signal is -0.0704 E-score.
The value for AACTAAAA was 0.345 E-score; that for ACTACTCT was 0.184 E-score.
The value for ATAATTCC was 0.213 E-score.
As for TATGTACA, the binding signal was determined as 0.378 E-score.
For CACATCTA, the binding signal was 0.268 E-score.
On to AACATACA, for which the binding signal was 0.355 E-score.
Consider AAAATATG, for which the binding signal was 0.278 E-score.
As for ACTTCGGA, the binding signal worked out at -0.0792 E-score.
In the case of AGAAAGTC it was 0.121 E-score.
As to ATATATTG, the binding signal was 0.372 E-score.
The value for AAGATGGT was 0.0131 E-score; that for ATATTATC was 0.319 E-score; that for CGTGGCTC was -0.0956 E-score.
In the case of AACATATA it was 0.257 E-score; in that of CAGTTGAG, -0.000936 E-score; in that of AGAAAATA, 0.328 E-score.
With CAAGTACA, the binding signal was 0.165 E-score.
As for AAGAAGAG, the binding signal came out at -0.106 E-score.
In the case of GAGAGAGA it was -0.124 E-score; in that of AGTAATAA, 0.197 E-score.
Consider AATACTAT, for which the binding signal was 0.359 E-score.
AATAGAAA: the binding signal was found to be 0.371 E-score.
In the case of ACTCGGTC, the binding signal is -0.0736 E-score.
In the case of ACCTTGCG it was -0.00332 E-score; in that of ATATAGAA, 0.354 E-score; in that of TACTATCA, 0.35 E-score.
As for TGATATAA, the binding signal stood at 0.371 E-score.
For the sequence ATGGTAGC, the binding signal stood at 0.287 E-score.
In the case of AAAAGTTC it was 0.114 E-score; in that of ACTACTCG, 0.187 E-score; in that of ATGTAGTA, 0.403 E-score.
Regarding AGTAGTAC, the binding signal was 0.336 E-score.
In the case of CATACATA it was 0.366 E-score.
Regarding ATACGATC, the binding signal is 0.0843 E-score.
As to GTGGCTGA, the binding signal was -0.0523 E-score.
With AAGCTTGT, the binding signal came to 0.0413 E-score.
The value for ACTACTTA was 0.432 E-score.
The value for AATAGATA was 0.262 E-score; that for ATGCCGCA was -0.0383 E-score.
The value for AATTGTAC was 0.341 E-score; that for TCATATAA was 0.192 E-score.
Turning to CTAAATAC, the binding signal turned out to be 0.351 E-score.
In the case of ACATTGGT it was 0.186 E-score; in that of ATCTATAG, 0.313 E-score.
Turning to CCACTAAG, the binding signal turned out to be -0.137 E-score.
In the case of CAAACTAC it was 0.43 E-score; in that of ACTTCACT, 0.0809 E-score; in that of AATACTAA, 0.37 E-score.
In the case of CGCAACTC it was -0.103 E-score; in that of ACGAGCTA, -0.107 E-score; in that of AATGTAGT, 0.363 E-score.
In the case of GCGGATCA it was -0.193 E-score.
Turning to AGTAATCG, the binding signal was 0.0386 E-score.
In the case of ACTAAAAA it was 0.21 E-score.
The value for CTTTATAC was 0.226 E-score; that for ATTTTGTA was 0.232 E-score; that for CCCGACGA was -0.104 E-score.
Take ACATTCTC: the binding signal was 0.0677 E-score.
For AATAATGC, the binding signal was found to be 0.352 E-score.
The value for CAACTATC was 0.192 E-score.
On to TATATAGA, for which the binding signal is 0.404 E-score.
On to ATAGTTAC, for which the binding signal amounted to 0.349 E-score.
Regarding CTATTTAA, the binding signal is 0.0252 E-score.
In the case of CAAATGTA, the binding signal was 0.289 E-score.
As for CTAGTTGC, the binding signal came to 0.281 E-score.
In the case of ACTAGTCC it was 0.108 E-score; in that of AGGTAGTA, 0.364 E-score.
As to TCTCGACA, the binding signal is -0.0144 E-score.
Turning to AGAGCTGC, the binding signal worked out at -0.0428 E-score.
AAACTATT: the binding signal is 0.458 E-score.
The value for ATTGTACA was 0.369 E-score; that for ACAAAATC was -0.0365 E-score; that for CTTACTCA was -0.0171 E-score.
The value for AGGATTAG was 0.158 E-score; that for TCACAGAA was 0.0426 E-score; that for GTTGGCGA was -0.0273 E-score.
In the case of GTTTTATA it was 0.141 E-score; in that of CAAATTAG, 0.21 E-score.
Consider ACTAATAC, for which the binding signal was 0.265 E-score.
The value for AGCAAAAG was -0.151 E-score; that for ACTACTGA was 0.323 E-score.
Regarding CGCCTATA, the binding signal stood at 0.00134 E-score.
AGGCGCTA: the binding signal was -0.15 E-score.
The value for AATTGTGG was -0.0645 E-score.
Regarding CAGCCCGG, the binding signal was -0.158 E-score.
Regarding AGTAATTC, the binding signal was 0.29 E-score.
As for GATAATAC, the binding signal was found to be 0.187 E-score.
The value for GTTTAACA was 0.108 E-score; that for TACCAAAA was 0.165 E-score.
The value for ACTCGCAC was -0.112 E-score.
As for CAATATTA, the binding signal stood at 0.254 E-score.
Turning to ATTAGTTC, the binding signal was 0.172 E-score.
The value for CTAGTAAC was 0.303 E-score; that for ATACATGA was 0.294 E-score.
In the case of AGTGGCAG it was -0.029 E-score.
The value for ACGTATAA was 0.244 E-score; that for ATATGTTA was 0.395 E-score.
AAGCGACT: the binding signal was 0.0908 E-score.
In the case of ATAGGTAC it was 0.219 E-score; in that of AATATTTA, 0.325 E-score; in that of TATTACGA, 0.296 E-score.
In the case of AAGTCTGA it was -0.121 E-score.
The value for AGAATGAA was 0.111 E-score.
Take CTAATAGA: the binding signal stood at 0.0426 E-score.
Consider GTGCCAAA, for which the binding signal amounted to -0.127 E-score.
In the case of AATTGTAG it was 0.28 E-score.
In the case of CATTTTAA it was 0.0564 E-score; in that of CGTACTGC, 0.0418 E-score; in that of AATTCTAT, 0.31 E-score.
The value for AGAATTCA was 0.0872 E-score.
For the sequence ACTGGTGG, the binding signal came to -0.172 E-score.
The value for CCACTATA was 0.162 E-score.
For the sequence CAAAATAC, the binding signal worked out at 0.351 E-score.
For the sequence ATGGCTTG, the binding signal amounted to -0.172 E-score.
For AATGTAGC, the binding signal turned out to be 0.221 E-score.
The value for GCATCGAC was 0.0744 E-score; that for ACGAGAAA was -0.0804 E-score; that for GTTACATA was 0.212 E-score.
In the case of CTAATTAA it was 0.233 E-score; in that of ATATAGCA, 0.213 E-score; in that of AACCATGC, -0.0502 E-score.
